High-throughput results: PubChem BioAssay, National Center for Advancing Translational Sciences (NCATS)
FUS yeast rescue: qHTS for Suppressors of FUS Proteinopathy: Primary screen using FUS-linked yeast assay | S. cerevisiae FUS-expressing, growth rescue, OD600, 24 h | Potency, µM (series often up to 76.6 µM), hits mostly activators | hit rate 0.24% among 390,000 | AID 1347120, 2019;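 also: plate controls were DMSO vehicle for no effect and reference control for full effect; nearly all actives have a fitted effect of over 55% in size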
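Absorbance at 600 nm, taken 24hr after compound addition, measured rescue of FUS-yeast growth at 30C. Induction used 2% galactose with seeding at OD 0.005. Controls: CP55940 from 92uM final, DMSO only.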
aSyn yeast inh: qHTS of alpha-syn Inhibitors | Yeast expressing alpha-synuclein, growth rescue, BacTiter-Glo, 24 h | Potency, µM (doses to about 46.1 µM), for the others: top-dose growth rescue (activation), hits mostly activators | hit rate 0.14% among 370,000 | AID 652106, 2013; also: % of control where 0% means no effect; nearly all actives have a fitted effect of over 65% in size
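Rescue of yeast growth: cells expressing toxic alpha-synuclein, induced in galactose at OD600 0.02, incubated with compound 24 h at 30 C. ATP luminescence quantified growth; inhibitors of toxicity appear as activators.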
Abeta yeast res: qHTS for compounds that reverse cellular toxicity of Amyloid beta (A-beta) peptide in yeast: Primary Screen. yeast expressing A-beta42, growth rescue, OD600, 48 h; response scale: 0% DMSO, 100% iron-clioquinol control. Potency, µM (doses to about 46.1 µM), most hits filed as activators. hit rate 0.063% among 410,000. AID 1347071, 2019; also: nearly all actives have a fitted effect of over 55% in size
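Growth rescue measured by 600 nm absorbance after 48 h yeast culture at 30 C with compound. Values normalized between DMSO and an equimolar ferric chloride plus clioquinol control.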
TDP43 rescue: qHTS of TDP-43 Inhibitors; hit rate 1.8% among 410,000; TDP-43 expressing yeast growth rescue, BacTiter-Glo, 24 h; Potency, µM (titrated, usually from 46.1 µM), without a hit: at the top dose growth rescue (activation), most hits filed as activators; AID 652104, 2013; also: % of control where 0% means no effect; nearly all actives have a fitted effect of over 50% in size
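Cell-based yeast growth screen: TDP-43 expression induced in galactose, inoculum OD600=0.02 after raffinose pregrowth to mid-log. Read-out BacTiter-Glo luminescence at 24 hr, 30 deg C; inhibition of toxicity seen as signal increase.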
* = called active by the depositor; [ ] = dose if it differs, or a comment. Only some compounds are listed: those with a hit (about 2.1% of all), similar ones and a draw of the others. Calls follow the shape of the dose curve; as a rule, active = well fitted curve in the direction sought with a large enough effect; inconclusive = small, poorly fitted or top-dose-only effect, or another doubt; inactive = no such curve, though single readings can be large; an effect the other way counts as inactive or inconclusive. Potency is read from the fitted curve at half-maximal effect.

Results for Cc1nc2cc(Cl)c(Cl)cc2n1-c1ccccn1 ?
FUS yeast rescue: inactive; aSyn yeast inh: -3.4%; Abeta yeast res: inactive; TDP43 rescue: 12.6µM*

How did C[C@@H]1CCCN1c1cccc2c1S(=O)(=O)N1CC[C@H](C1)O2 do in these assays?
FUS yeast rescue: inactive

Results for O=C(Cn1cc(SCc2cccc(Cl)c2)c2ccccc21)N1CCOCC1 ?
FUS yeast rescue: inconclusive; aSyn yeast inh: inconclusive; Abeta yeast res: inconclusive; TDP43 rescue: 35.5µM*

What do the screens show for `Cc1noc(NS(=O)(=O)c2ccc(N/C=C\C(=O)c3ccncc3)cc2)c1C`?
FUS yeast rescue: inactive; aSyn yeast inh: 1.9%; Abeta yeast res: inactive; TDP43 rescue: 9.4%

How did CCCCCCC(=O)Nc1ccc(C(=O)N/N=C/c2cccnc2)cc1 do in these assays?
FUS yeast rescue: 28.2µM*; aSyn yeast inh: -1.4%; Abeta yeast res: inactive; TDP43 rescue: -5.9%

Results for COc1cc(OC)cc(C(=O)Nc2sc3c(c2C(N)=O)CCC3)c1 ?
FUS yeast rescue: inactive; aSyn yeast inh: 3.55µM*; Abeta yeast res: inactive; TDP43 rescue: -12.2%

Results for O=C(O)/C=C/c1cnn(-c2ccccc2)c1 ?
FUS yeast rescue: inactive; aSyn yeast inh: 0.4%; Abeta yeast res: inactive; TDP43 rescue: 35.5µM*

How did CCOC(=O)c1[nH]c2c(c1Cc1ccccc1C)C(=O)CC(c1ccccc1)C2 (stereo not given) do in these assays?
FUS yeast rescue: inactive; Abeta yeast res: inactive; TDP43 rescue: -3.4%

How did CCC(C)[C@H]1COCCS(=O)(=O)N1Cc1ccc(Br)cc1 (stereo not given in full) do in these assays?
FUS yeast rescue: inactive; aSyn yeast inh: 11.2%; Abeta yeast res: inactive; TDP43 rescue: 35.5µM*

What do the screens show for `CCOc1ccccc1N1CCN(C(=O)/C=C/c2cccc([N+](=O)[O-])c2)CC1`?
FUS yeast rescue: inactive; aSyn yeast inh: 13.1%; Abeta yeast res: inactive; TDP43 rescue: 14.1µM*

Results for COc1ccc2c(c1)CC/C(=C/c1ccccn1)C2=O ?
FUS yeast rescue: inactive; aSyn yeast inh: 3.8%; Abeta yeast res: inactive; TDP43 rescue: inconclusive

How did c1ccc(Nc2scc(-c3ccccc3)[n+]2Cc2ccco2)cc1 do in these assays?
FUS yeast rescue: inactive; aSyn yeast inh: -20.2%; Abeta yeast res: inactive; TDP43 rescue: 20µM*

What do the screens show for `O=C(NCc1nc2ccccc2[nH]1)C1=C[C@@H](c2ccc(C(F)(F)F)cc2)C[C@@H](OCc2ccc(CO)cc2)O1`?
FUS yeast rescue: 31.6µM*; aSyn yeast inh: -3.2%; Abeta yeast res: inactive; TDP43 rescue: 3.4%

What do the screens show for `Cc1cccc(-c2nnc(NC(=O)c3ccc(Cl)cc3)o2)c1`?
FUS yeast rescue: inactive; aSyn yeast inh: 7.08µM*; Abeta yeast res: inconclusive; TDP43 rescue: inconclusive

How did Cc1cccc(N2CCN(C(=O)c3noc4c3CCCCC4)CC2)c1C do in these assays?
FUS yeast rescue: inactive; Abeta yeast res: inactive; TDP43 rescue: 15.8µM*

What do the screens show for `COc1ccc2c(c1)-c1ccccc1S(=O)(=O)N2C`?
FUS yeast rescue: inactive; aSyn yeast inh: -6.3%; Abeta yeast res: inactive; TDP43 rescue: 11.2µM*

How did O=S(=O)(c1cccc2nsnc12)N1CCN(c2ccc(F)cc2)CC1 do in these assays?
FUS yeast rescue: inactive; aSyn yeast inh: -1.1%; Abeta yeast res: inactive; TDP43 rescue: -13.9%[1.82 µM]

Results for CN(C(=O)CSc1nc(C2CCCC2)nc2c1c(=O)n(C)c(=O)n2C)c1ccccc1 ?
FUS yeast rescue: inactive; Abeta yeast res: inactive; TDP43 rescue: 19.0%[9.22 µM]

Results for CC(=O)Nc1ccc(NC(=O)C(C)OC(=O)CCCc2c[nH]c3ccccc23)cc1 (stereo not given) ?
FUS yeast rescue: inactive; aSyn yeast inh: 6.6%; Abeta yeast res: inactive; TDP43 rescue: -12.7%

How did COC1=C(OC)C(=O)c2ccccc2C1=O do in these assays?
aSyn yeast inh: 10.5%

How did CC1(C)Cc2c(C#N)c(N3CCN(C(=O)c4ccccc4Cl)CC3)nc(-c3ccco3)c2CS1 do in these assays?
FUS yeast rescue: 11.2µM*; aSyn yeast inh: 5.6%; Abeta yeast res: inactive; TDP43 rescue: 22.1%

How did CCCCOCCCNC(=O)C[C@H]1C[C@@]2(C(=O)OC)C(=C[C@H](C3CCCC3)O[C@@H]2C)N(Cc2cccc3ccccc23)C1=O do in these assays?
FUS yeast rescue: 8.91µM*

How did O=C1C=C(NCc2ccccc2)CCC1 do in these assays?
aSyn yeast inh: -1.9%; Abeta yeast res: inactive; TDP43 rescue: -8.3%

How did CNc1cncc(-c2c(OC)cccc2OC)n1 do in these assays?
FUS yeast rescue: inactive; aSyn yeast inh: -4.0%; Abeta yeast res: inactive; TDP43 rescue: 3.8%

What do the screens show for `CC(C)C1C(=O)N(Cc2cn(CCC3OCCO3)nn2)CCS(=O)(=O)N1Cc1ccc(-c2ccccc2Cl)cc1` (stereo not given)?
FUS yeast rescue: inconclusive; aSyn yeast inh: inconclusive; Abeta yeast res: inactive; TDP43 rescue: 35.5µM*

What do the screens show for `NS(=O)(=O)c1ccc(Nc2nc(-c3ccc(O)cc3O)cs2)cc1`?
aSyn yeast inh: -9.9%; Abeta yeast res: inactive; TDP43 rescue: 3.8%

Results for CCOC(=O)[C@]12CCC=C1N(CCC1=CCCCC1)C(=O)[C@H](CC(=O)NCC1CCCCC1)C2 ?
FUS yeast rescue: inconclusive; aSyn yeast inh: 8.8%; Abeta yeast res: inactive; TDP43 rescue: 16.5%

How did O=C(c1ccc(-c2cc(Cl)ccc2Cl)o1)N1CCOCC1 do in these assays?
FUS yeast rescue: inactive; aSyn yeast inh: -4.3%; Abeta yeast res: inactive; TDP43 rescue: inconclusive

How did COc1ccc2nc3cccc(OC)c3nc2c1 do in these assays?
FUS yeast rescue: inactive; aSyn yeast inh: 6.5%; Abeta yeast res: inconclusive; TDP43 rescue: 22.4µM*

How did Cc1ccc(CCNC(=O)c2sc3nc4n(c(=O)c3c2C)CCCC4)cc1 do in these assays?
FUS yeast rescue: inactive; Abeta yeast res: inactive; TDP43 rescue: 15.8µM*

How did CC1(c2nnc(-c3ccc(Cl)cc3)o2)CC(c2c(Cl)cccc2Cl)=NO1 (stereo not given) do in these assays?
FUS yeast rescue: inactive; aSyn yeast inh: -2.8%; Abeta yeast res: inactive; TDP43 rescue: 24.1%

How did O=C(CCc1ccccc1)N[C@H]1[C@H](OC(=O)c2cnccn2)CCC[C@]12C(=O)N(Cc1ccccc1)c1ccccc12 do in these assays?
FUS yeast rescue: inactive

How did COc1ccc(OC)c2sc(N3CCN(C(=O)C(C)(C)C)CC3)nc12 do in these assays?
FUS yeast rescue: inactive; Abeta yeast res: inactive; TDP43 rescue: 22.4µM*

How did COc1ccc(CCC(=O)N2CCN(c3cccc(C)c3C)CC2)cc1 do in these assays?
FUS yeast rescue: inactive; aSyn yeast inh: 22.4%; Abeta yeast res: inactive; TDP43 rescue: inconclusive

What do the screens show for `CN(C)N=Nc1ccc(/C=C2\C=Cc3ccccc32)cc1`?
aSyn yeast inh: -12.4%
